Measured values published in PubChem BioAssay AID1159580 (chemical genetic matrix, 2015).
Out of some 5,500 compounds screened, about 2,000 (36%) were called active. Not shown: some 18% with an inconclusive outcome. Rule as the data show it: active = normalized growth mostly below about 0.91 (no sharp cut-off); inconclusive = no clear call, values can overlap the other calls; inactive = mostly above about 0.92. The list shows a part of the results.

Experiment: chemical genetic growth profiling, strain panel (AID 1159580);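 also: tested at 20 µM; growth read once vehicle control cultures reached saturation at 30 °C; 1 = growth at the plate median or of vehicle wells; lower values mean less growth of the strain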
Settings: growth OD

Measured: normalized growth

N#Cc1ccc2c(c1)N(CCCN1CCC(O)CC1)c1ccccc1S2
inactive: S. cerevisiae deletion strains, locus YJR075W, strain HOC1, hits give low values 1.03 | S. cerevisiae deletion strains, locus YKL009W, strain mrt4, hits give low values 1.01 | S. cerevisiae deletion strains, locus YKL068W, hits give low values 1.01 | S. cerevisiae deletion strains, locus YKL085W, strain MDH1 (second series), hits give low values 1.04 | S. cerevisiae deletion strains, locus YKL085W, strain MDH1, hits give low values 1.04 | S. cerevisiae deletion strains, locus YKL160W, strain elf1, hits give low values 0.998 | S. cerevisiae deletion strains, locus YKL190W, strain CNB1, hits give low values 1.01 | S. cerevisiae deletion strains, locus YKR001C, strain vps1, hits give low values 1.02 | S. cerevisiae deletion strains, locus YKR026C, strain gcn3, hits give low values 0.995 | S. cerevisiae deletion strains, locus YKR091W, strain srl3, hits give low values 0.995 | S. cerevisiae deletion strains, locus YLL001W, strain dnm1, hits give low values 0.996 | S. cerevisiae deletion strains, locus YLL026W, hits give low values 0.987 | S. cerevisiae deletion strains, locus YLL041C, strain sdh2, hits give low values 0.996 | S. cerevisiae deletion strains, locus YLR027C, strain aat2, hits give low values 0.992 | S. cerevisiae deletion strains, locus YLR039C, strain RIC1, hits give low values 1.08 | S. cerevisiae deletion strains, locus YLR058C, strain SHM2, hits give low values 1.01 | S. cerevisiae deletion strains, locus YLR102C, strain apc9, hits give low values 1.02 | S. cerevisiae deletion strains, locus YLR113W, strain HOG1, hits give low values 1.05 | S. cerevisiae deletion strains, locus YLR221C, strain rsa3, hits give low values 0.995 | S. cerevisiae deletion strains, locus YLR258W, strain gsy2, hits give low values 0.977 | S. cerevisiae deletion strains, locus YLR262C, strain YPT6 (second series), hits give low values 1.02 | S. cerevisiae deletion strains, locus YLR262C, strain YPT6, hits give low values 1.07 | S. cerevisiae deletion strains, locus YLR268W, strain sec22, hits give low values 1.01 | S. cerevisiae deletion strains, locus YLR320W, strain mms22, hits give low values 0.959 | S. cerevisiae deletion strains, locus YLR330W, strain CHS5, hits give low values 1 | S. cerevisiae deletion strains, locus YLR342W, strain FKS1 (second series), hits give low values 0.989 | S. cerevisiae deletion strains, locus YLR342W, strain FKS1, hits give low values 0.992 | S. cerevisiae deletion strains, locus YLR357W, strain rsc2, hits give low values 0.969 | S. cerevisiae deletion strains, locus YLR370C, strain arc18, hits give low values 0.994 | S. cerevisiae deletion strains, locus YLR371W, strain rom2, hits give low values 1.02 | S. cerevisiae deletion strains, locus YLR384C, strain iki3, hits give low values 0.986 | S. cerevisiae deletion strains, locus YLR418C, strain cdc73, hits give low values 1 | S. cerevisiae deletion strains, locus YML016C, strain PPZ1, hits give low values 1.01 | S. cerevisiae deletion strains, locus YML032C, strain rad52, hits give low values 1.01 | S. cerevisiae deletion strains, locus YML120C, strain ndi1, hits give low values 0.994 | S. cerevisiae deletion strains, locus YML124C, strain tub3, hits give low values 1.02 | S. cerevisiae deletion strains, locus YMR058W, strain fet3, hits give low values 0.999 | S. cerevisiae deletion strains, locus YMR078C, strain ctf18, hits give low values 1.02 | S. cerevisiae deletion strains, locus YMR125W, strain sto1, hits give low values 0.966 | S. cerevisiae deletion strains, locus YMR129W, hits give low values 0.997 | S. cerevisiae deletion strains, locus YMR205C, strain PFK2, hits give low values 0.935 | S. cerevisiae deletion strains, locus YMR223W, strain ubp8, hits give low values 1.01 | S. cerevisiae deletion strains, locus YMR231W, strain pep5, hits give low values 1 | S. cerevisiae deletion strains, locus YMR263W, strain SAP30, hits give low values 1.02 | S. cerevisiae deletion strains, locus YMR307W, strain GAS1, hits give low values 1.04 | S. cerevisiae deletion strains, locus YNL067W, strain RPL9B, hits give low values 1.01 | S. cerevisiae deletion strains, locus YNL071W, strain lat1, hits give low values 0.96 | S. cerevisiae deletion strains, locus YNL128W, strain TEP1, hits give low values 1.01 | S. cerevisiae deletion strains, locus YNL153C, strain GIM3, hits give low values 1 | S. cerevisiae deletion strains, locus YNL183C, strain NPR1, hits give low values 0.983 | S. cerevisiae deletion strains, locus YNL209W, strain ssb2, hits give low values 0.993 | S. cerevisiae deletion strains, locus YNL233W, strain BNI4, hits give low values 0.998 | S. cerevisiae deletion strains, locus YNL248C, strain rpa49, hits give low values 0.997 | S. cerevisiae deletion strains, locus YNL250W, strain rad50, hits give low values 1.04 | S. cerevisiae deletion strains, locus YNL271C, strain bni1, hits give low values 1.03 | S. cerevisiae deletion strains, locus YNL298W, strain CLA4, hits give low values 1.02 | S. cerevisiae deletion strains, locus YNL307C, strain MCK1, hits give low values 1 | S. cerevisiae deletion strains, locus YNL322C, strain KRE1 (second series), hits give low values 0.995 | S. cerevisiae deletion strains, locus YNL322C, strain KRE1, hits give low values 1.01 | S. cerevisiae deletion strains, locus YNR049C, strain mso1, hits give low values 0.991 | S. cerevisiae deletion strains, locus YNR052C, strain pop2, hits give low values 1.02 | S. cerevisiae deletion strains, locus YOL006C, strain TOP1, hits give low values 1.01 | S. cerevisiae deletion strains, locus YOL012C, strain htz1 0.994 | S. cerevisiae deletion strains, locus YOL147C, strain pex11, hits give low values 1.02 | S. cerevisiae deletion strains, locus YOR001W, strain rrp6, hits give low values 0.981 | S. cerevisiae deletion strains, locus YOR061W, strain CKA2, hits give low values 1.01 | S. cerevisiae deletion strains, locus YOR069W, strain VPS5, hits give low values 1.01 | S. cerevisiae deletion strains, locus YOR070C, strain gyp1, hits give low values 1.04 | S. cerevisiae deletion strains, locus YOR080W, strain dia2, hits give low values 0.987 | S. cerevisiae deletion strains, locus YOR083W, strain WHI5, hits give low values 1 | S. cerevisiae deletion strains, locus YOR106W, strain vam3, hits give low values 1 | S. cerevisiae deletion strains, locus YOR136W, strain idh2, hits give low values 1.03 | S. cerevisiae deletion strains, locus YOR144C, strain elg1, hits give low values 1.02 | S. cerevisiae deletion strains, locus YOR184W, strain ser1, hits give low values 1.03 | S. cerevisiae deletion strains, locus YOR231W, strain MKK1, hits give low values 1.08 | S. cerevisiae deletion strains, locus YOR265W, strain rbl2, hits give low values 0.98 | S. cerevisiae deletion strains, locus YOR270C, strain vph1, hits give low values 1.02 | S. cerevisiae deletion strains, locus YOR290C, strain snf2, hits give low values 0.973 | S. cerevisiae deletion strains, locus YOR316C, strain cot1, hits give low values 1.01 | S. cerevisiae deletion strains, locus YPL051W, strain arl3, hits give low values 1 | S. cerevisiae deletion strains, locus YPL055C, strain LGE1, hits give low values 1.02 | S. cerevisiae deletion strains, locus YPL078C, strain atp4, hits give low values 1 | S. cerevisiae deletion strains, locus YPL106C, strain sse1, hits give low values 0.963 | S. cerevisiae deletion strains, locus YPL240C, strain hsp82, hits give low values 1.01 | S. cerevisiae deletion strains, locus YPL241C, strain CIN2, hits give low values 1 | S. cerevisiae deletion strains, locus YPL256C, strain CLN2, hits give low values 1.07 | S. cerevisiae deletion strains, locus YPR119W, strain clb2, hits give low values 1.02 | S. cerevisiae deletion strains, locus YPR141C, strain kar3, hits give low values 1.02 | S. cerevisiae deletion strains, locus YPR163C, strain tif3, hits give low values 1.03 | S. cerevisiae deletion strains, locus YPR167C, strain met16, hits give low values 1.02 | S. cerevisiae deletion strains, strain wtn01, hits give low values 1.01 | S. cerevisiae strains, strain wild type, hits give low values 1.01
